Compound activity: PubChem BioAssay, National Center for Advancing Translational Sciences (NCATS)
Shown are actives, neighbours in structure and some others; about 9.2% of the full set was active somewhere.
Rab9 prom act – activates the Rab9 promoter; Huh7 Rab9 promoter-luciferase reporter, luminescence, 24 h; Potency, µM (highest dose often 9.22 µM), for inactives: at the highest dose activation, negative = inhibition, actives largely listed as activators; 2.8% of 320,000 active; AID 485297; note: % of control where 0% means no effect; nearly all actives have a fitted effect of over 60% in size
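Measured in stably transfected Huh7 cells bearing a Rab9 promoter–luciferase construct: 24 h compound treatment at 37 °C, followed by luminescence detection.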
ELG1 repair inh – inhibitors of ELG1-dependent DNA repair in HEK293T cells; Potency, µM (top dose mostly 46.1 µM), for inactives: at the highest dose activity change, negative = inhibition, usual class: inhibitors; HEK293T ELG1-luciferase reporter, luminescence, 16 h; DNA damage induced by 5-fluorouridine; 2.3% of 330,000 active; note: % is set by controls: 0 for no effect and ±100 for the full control effect; nearly all actives have a fitted effect of over 55% in size
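HEK293T cells expressing luciferase-tagged ELG1 (2,000/well) received 5-Fluorouridine plus compound or DMSO for 16 hr at 37 °C. Luciferase was read by ONE-Glo luminescence after 30 min at room temperature.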
SMN2 splice up – enhancers of SMN2 splice variant expression | HEK293 SMN2-luciferase splicing reporter, luminescence, 30-36 h | Potency, µM (doses to about 46.1 µM), for inactives: top-dose activity change, positive = activation, most hits filed as activators | 2.8% of 210,000 active | AID 1458; note: % of control where 0% means no effect; nearly all actives have a fitted effect of over 55% in size
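HEK293 cells carry an SMN2 […]–luciferase reporter in which exon 7 inclusion puts luciferase in frame. Cells were plated 10-12 h before compound addition, then incubated 30-36 h at 37C. ONE-Glo luminescence was read; sodium butyrate at 4.5 mM final served as control.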
ELG1 genotoxic – genotoxicity induction in ELG1-luciferase HEK293T cells | Potency, µM (highest dose often 46 µM), for inactives: top-dose activity change, positive = activation, hits mostly activators | 1.3% of 330,000 active | AID 504466 | HEK293T ELG1-luciferase reporter, luminescence, 16 h; note: % of control where 0% means no effect; nearly all actives have a fitted effect of over 60% in size
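Quantitative HTS format in 1536-well plates. HEK293T ELG1-luciferase reporter cells receive test compound and are incubated 16 hr at 37 °C, 5% CO2; ONE-Glo added, 30 min room temperature, then luminescence read.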
NPC1 prom act – NPC1 promoter activation | Huh7 NPC1 promoter luciferase reporter, 24 h | Potency, µM (top dose mostly 9.22 µM), for inactives: at the highest dose activation, actives largely listed as activators | 2.4% of 320,000 active; note: % of control where 0% means no effect; nearly all actives have a fitted effect of over 60% in size
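Luminescence read-out of NPC1 promoter-driven luciferase in stably transfected Huh7 cells; compounds delivered in DMSO and left 24 h at 37C, 5% CO2, qHTS titration format.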
FLuc counter – inhibits or activates purified firefly luciferase, miR-21 counter-screen. Potency, µM (series often up to 57.5 µM), for the others: top-dose activity change, negative = inhibition, usual class: inhibitors. P08659. 6.9% of 360,000 active. purified FLuc, Km substrates, luminescence inhibition;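 note: plate controls were vehicle for no effect and reference inhibitor for full effect; nearly all actives have a fitted effect of over 55% in size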
Target sequence (P08659 whole entry, looked up): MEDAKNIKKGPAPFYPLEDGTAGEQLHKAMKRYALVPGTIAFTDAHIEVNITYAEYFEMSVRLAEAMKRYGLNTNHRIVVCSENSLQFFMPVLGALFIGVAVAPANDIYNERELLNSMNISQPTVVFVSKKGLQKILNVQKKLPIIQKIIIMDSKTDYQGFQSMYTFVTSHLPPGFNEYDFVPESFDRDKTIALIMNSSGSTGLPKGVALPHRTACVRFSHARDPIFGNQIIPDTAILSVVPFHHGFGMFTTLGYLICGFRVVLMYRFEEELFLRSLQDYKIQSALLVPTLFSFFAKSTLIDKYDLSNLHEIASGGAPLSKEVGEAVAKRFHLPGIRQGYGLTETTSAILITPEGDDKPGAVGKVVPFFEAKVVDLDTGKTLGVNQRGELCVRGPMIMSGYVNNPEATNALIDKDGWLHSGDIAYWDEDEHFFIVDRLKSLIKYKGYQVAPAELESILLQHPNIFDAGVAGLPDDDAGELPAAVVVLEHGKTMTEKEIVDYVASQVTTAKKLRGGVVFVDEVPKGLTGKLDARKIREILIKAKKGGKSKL
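Purified P. pyralis luciferase (10nM final) with 10uM D-luciferin and 10uM ATP (Km levels) in 50mM Tris acetate pH 7.5, 10mM Mg acetate, 0.01% Tween-20, 0.05% BSA; qHTS 6-point titration, ~60 µM downward; luminescence read.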
Numbers without * were called inactive; ? = inconclusive; . = not tested or not shown; [ ] = remark or other dose. Calls come from the whole dose curve; as a rule, active = well fitted curve in the direction sought with a large enough effect; inconclusive = small, poorly fitted or top-dose-only effect, or another doubt; inactive = no such curve, though single readings can be large; an effect the other way counts as inactive or inconclusive. Potency is the fitted concentration of half-maximal effect.

SMILES	Rab9 prom act	ELG1 repair inh	SMN2 splice up	ELG1 genotoxic	NPC1 prom act	FLuc counter
c1ccc2c(c1)CCN2CCN1CCc2ccccc21	0%	2%	-17%	-3%	3%	-19%
O=C(CSc1nnc(CCCOc2ccc(Cl)cc2Cl)o1)Nc1ccc(C(=O)O)cc1	-6%	14%	9%	4%	1%	5.4µM*
Cc1ccc(NC(=O)CC2OC(=O)c3ccccc32)cc1S(=O)(=O)N1CCOCC1 (stereo not given)	-1%	0%	.	2%	-2%	-1%
COc1cc(-c2cc(C(=O)Nc3ccccc3N3CCOCC3)c3ccccc3n2)cc(OC)c1OC	-3%	5.8µM*	-6%	-14%	-3%	4%
COc1cc(/C=N/Nc2ccc(Cl)c(C(=O)O)c2)ccc1OC(=O)c1ccccc1F	24%	17%	.	14%	?	17µM*
CN(C)S(=O)(=O)c1cccc(-c2cn3cccnc3n2)c1	13%	?	-4%	-2%	-4%	0%
Cc1ccc(N=Cc2c(O)n(-c3nccs3)c(=O)c3ccccc23)cc1	-5%	18µM*	-12%	-1%	2%	?
Oc1ccc(/C=N/Nc2ccc(Cl)nn2)cc1O	0%	?	.	?	-1%	?
COc1ccc(C2=NN3C(=O)c4c(ccc(OC)c4OC)C3C2)cc1 (stereo not given)	-1%	15%	-17%	-1%	1%	17µM*
CN1CCN(c2ccccc2NC(=O)c2cccc(OCc3ccccc3)c2)CC1	-6%	21µM*	22%	-23%	-7%	2%
COc1cc(SC)ccc1C(=O)N1CCN(c2ccccc2)CC1	-3%	-9%	.	0%	-3%	6%
COC(=O)/C(=C1\OC(=O)C(c2ccccc2)C1=O)c1ccccc1 (stereo not given)	.	.	13µM*	.	.	.
Cc1cccc2c(=O)c(-c3ccc4c(c3)OCO4)c(NC(=O)c3ccco3)oc12	0%	10µM*	.	-2%	-5%	?
CC1CC1C(=O)Nc1ccc(-c2ccccc2)cc1 (stereo not given)	2.5µM*	?	13µM*	?	3.2µM*	9.5µM*
Cc1cccn2c(Nc3ccccc3)c(-c3ccc(N4CCOCC4)cc3)nc12	.	.	15%	.	.	?
COc1ccc(OC)c(CNC(=O)c2c(C)oc3ncn(C)c(=O)c23)c1	.	.	.	.	.	2%
CSc1ncccc1-c1nc2ccccc2[nH]1	25%	?	-1%	11%	19%	21µM*
Cc1nn2cc(-c3ccc(Cl)cc3)nc2s1	0.32µM*	?	3.5µM*	0.52µM*	0.32µM*	1.2µM*
COc1ccc(Nc2nc(Nc3ccc(OC)cc3)nc(-n3[nH]c(=O)c(C)c3C)n2)cc1	0%	2.3µM*	-16%	-8%	1%	-16%
Cc1nc2ccccc2c(=O)n1Cc1ccco1	-1%	-5%	.	-3%	2%	0%
COC(=O)Cn1c(O)c(N=NC(=O)CNC(=O)c2ccncc2)c2ccccc21	-1%	?	.	-1%	-2%	-2%
COc1cc(/C=N/O)ccc1OCc1ccc(Cl)cc1	0.4µM*	?	6.3µM*	2.1µM*	0.63µM*	1.3µM*
Clc1ccc(-n2ncc3c(NCc4ccc5c(c4)OCO5)ncnc32)cc1	7%	?	-14%	?	10%	?
Cn1ccc2cc(S(=O)(=O)N3CCN(C(=O)Nc4ccc(F)cc4F)CC3)ccc21	.	.	.	.	.	-5%
Cc1nn(CC(=O)NNC(=O)c2cccc(Br)c2)c(C)c1[N+](=O)[O-]	5%	4%	.	0%	1%	6%
SMILES	Rab9 prom act	ELG1 repair inh	SMN2 splice up	ELG1 genotoxic	NPC1 prom act	FLuc counter
CC(C)CC(=O)N(c1nnc(-c2cccnc2)s1)C1CCCC1	1%	7%	.	-1%	-1%	2%
CSc1nnc(NC(=O)c2cc(=O)c3cc(C)c(C)cc3o2)s1	.	.	-10%	.	.	-20%
COc1cc(C)ccc1OCc1cc(C(=O)N2CCCCCC2)no1	22%	?	.	2%	18%	?
O=C(NCC1CCCO1)c1ccc2[nH]c3c(c2c1)CCCC3 (stereo not given)	26%	?	.	12%	5%	21µM*
Oc1ccc(-c2cn3cc(C(F)(F)F)ccc3n2)cc1	0.5µM*	?	0.89µM*	2.1µM*	0.79µM*	0.67µM*
Cc1ccc(S(=O)(=O)NC2CCCC2)cc1C(N)=O	-1%	0%	.	0%	-4%	6%
O=C(CCCC(=O)c1ccc(O)cc1)c1ccc(O)cc1	?	?	.	4.6µM*	3.5µM*	2.4µM*
O=C(NC(=S)Nc1ccc(N2CCCCC2)cc1)c1ccco1	1.1µM*	?	.	?	1µM*	3.4µM*
O=C(Cc1ccc([N+](=O)[O-])cc1)NCc1ccccc1Cl	-1%	14%	6%	1%	1%	-12%
Cc1c(NC(=O)c2ccc(N3CCCC3)c([N+](=O)[O-])c2)cccc1-c1nc2ccccc2s1	17%	?	-37%	-5%	1%	2.7µM*
CC(=O)/C(N=Nc1ccc2c(c1)OCCO2)=C(\C)O	5%	?	-88%	?	12%	9.5µM*
CCOc1ccc(NC(=O)c2nn(C)cc2Br)cc1	3.2µM*	?	.	?	?	7.6µM*
O=S(=O)(c1ccc(N2CCN(S(=O)(=O)c3ccc4c(c3)OCCO4)CC2)nc1)N1CCCC1	1%	8.2µM*	.	-6%	-6%	9%
CCOC(=O)N1CCN(S(=O)(=O)c2ccc(C)cc2)C1c1ccc(OC)cc1 (stereo not given)	7%	?	-19%	-1%	-2%	1%
COc1ccc(C=C2C(=O)OC(C)(C)OC2=O)cc1OC	0%[1.84 µM]	?	.	3%	-3%	-11%
Cn1ncc(Br)c1NC(=O)c1ccco1	-4%	?	.	-1%	-2%	0%
c1ccc(-c2csc(Nc3cccnc3)n2)nc1	?	?	?	?	?	19µM*
O=C(N/N=C\c1cccc(O)c1)c1ccncc1	.	.	-3%[9.22 µM]	.	.	.
CCOc1ccc(-c2cc(C(=O)Nc3ccc4c(c3)OCCO4)c3ccccc3n2)cc1	?	-19%	?	2%	25%	2.4µM*
CSc1ccccc1NC(=O)Nc1cccc(Cl)c1Cl	1%	?	12%	2%	0%	2%
COc1ccccc1Nc1nnc(SCC(=O)N2CCCC2=O)s1	-7%	10%	-26%	17%	2%	9.5µM*
Cc1cc(C)nc(NC(=O)c2cc3ccccc3o2)n1	15%	12%	-5%	5%	15%	-9%
CN(C)c1ccc(/C=c2\sc3n(c2=O)CCCN=3)cc1	0.32µM*	?	1.6µM*	?	0.4µM*	0.24µM*
COc1cccc2cc(C(=O)NCc3ccc(Cl)cc3)c(=N)oc12	0%	22%	.	-7%	-8%	?
